# Results: PubChem BioAssay (NCI)
# About 79,000 compounds went through this panel and 15% of them were active in at least one assay; those are over-represented in the sample as a whole. A number with no mark means an inactive call. The source made the active and inactive calls. Cut-off read from the data, not from the text of the source: active = growth inhibition above about 70%; inactive = the rest.
# What was measured:
# [1] = NCI Yeast Anticancer Drug Screen. Data for the rad50 strain (AID 155);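 note: 0% = growth of vehicle-only cultures of the same strain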; details: S. cerevisiae rad50 strain growth inhibition; at 50.0 µM; stronger effect = higher value
# Summary of the method: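 Relative growth inhibition (compound vs vehicle) was measured in yeast with a defined repair-gene alteration.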
# [2] = NCI Yeast Anticancer Drug Screen. Data for the mec2-1 strain (AID 157); details: S. cerevisiae mec2-1 strain, at 50.0 µM, stronger effect = higher value
# Summary of the method: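 Cells of the genetically defined mec2-1 yeast strain are incubated with test compound. Inhibition of growth is calculated against vehicle-treated controls.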
# [3] = NCI Yeast Anticancer Drug Screen. Data for the sgs1 mgt1 strain (AID 161);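 note: 0% = growth of cultures given vehicle only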; details: S. cerevisiae sgs1 mgt1 strain, at 50.0 µM, stronger effect = higher value
# Summary of the method: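 Inhibition of yeast growth, normalised to vehicle-treated controls, is reported for a strain bearing genetic alterations in DNA damage repair.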
# [4] = NCI Yeast Anticancer Drug Screen. Data for the cln2 rad14 strain (AID 165);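 note: 0% = growth equal to vehicle treated cultures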; details: S. cerevisiae cln2 rad14 strain, at 50.0 µM, stronger effect = higher value
# Summary of the method: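 The screen exposed genetically defined yeast (cln2 rad14) to test compounds and scored growth inhibition relative to vehicle-treated controls.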
# [5] = NCI Yeast Anticancer Drug Screen. Data for the bub3 strain (AID 167); details: S. cerevisiae bub3 mutant strain, at 50.0 µM, stronger effect = higher value
# Summary of the method: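 Screening used yeast with an engineered genetic alteration affecting cell cycle control. Compound-exposed cultures were compared with vehicle cultures, and reduced growth was taken as inhibition.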
# [6] = NCI Yeast Anticancer Drug Screen. Data for the mlh1 rad18 strain (AID 175); details: S. cerevisiae mlh1 rad18 strain growth inhibition; at 50.0 µM; stronger effect = higher value
# Summary of the method: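 Compound-treated yeast growth, normalised to vehicle controls. Strain bears defined DNA repair mutations.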
SMILES,growth inhibition [1],growth inhibition [2],growth inhibition [3],growth inhibition [4],growth inhibition [5],growth inhibition [6]
CC(=O)Oc1c2oc3cc(O)c(O)cc3c2c(OC(C)=O)c2oc3cc(O)c(O)cc3c12,-0.4%,0.05%,-1.15%,-5.45%,-0.8%,-29.1%
CC1=CC(=O)c2ccc3c4ccccc4n(C)c3c2C1=O,-16.7%,-35.1%,-13.9%,0.2%,-2.9%,-19.9%
O=C(O)c1c(-c2ccccc2)c(=O)[nH]c2ccccc12,-6.8%,4.05%,-36.8%,17.1%,13.2%,11.1%
CCOC(=O)n1oc2ccc(Br)cc2c1=O,53.3%,58%,76.2% (active),45%,61.6%,64.5%
Cc1c(Cl)c(C)c(Cc2c(C)c(Cl)c(C)c(Cl)c2O)c(O)c1Cl,-4.7%,-40.4%,-20.6%,-11.7%,-5.2%,-5.9%
O=C(O)/C=C/C(=O)Nc1cc(Cl)cc2c1-c1c(Cl)cc(Cl)cc1C2=O,30.9%,8.95%,31.6%,-52.6%,-4%,4.25%
CCOC(=O)N/N=C(\Cc1ccccc1)OCC,16%,13.2%,8.45%,13.7%,14.6%,39.2%
C[N+](C)(C)CCC(=O)N1C/C(=C\c2ccccc2)C(=O)/C(=C/c2ccccc2)C1,-35.6%,-15.2%,-34.1%,8.75%,-15.7%,-34.8%
COc1ccccc1OCC(O)CO (stereo not drawn),-8.3%,-22.9%,-14.8%,7.7%,-10.9%,10.5%
Cc1c[nH]c(=O)n(CC(=O)C2(O)CCC3C4CCC5=CC(=O)CCC5(C)C4CCC32C)c1=O (stereo not drawn),5.25%,-4.45%,-10.9%,13.2%,-0.55%,-1.35%
OC1c2ccccc2-c2ccc(NCc3ccc4c(c3)OCO4)cc21 (stereo not drawn),48.8%,-11.2%,17.4%,-5.2%,-4.1%,19.4%
Cc1cc2c(c(C(N)=O)c1C)-c1cccc(Cl)c1C2=O,13.1%,12.2%,9.7%,11%,1.35%,-1.3%
CC(=O)[C@H]1C[C@@H](CC(=O)O)C1(C)C,-0.55%,-11.8%,-10.6%,-6%,-3.25%,-3.15%
O=C(CCC(=O)Nc1ccc(Cl)c(Cl)c1)Nc1ccc(Cl)c(Cl)c1,50.9%,46.5%,49%,39.1%,78.2% (active),63%
CC(C)(SC(=N)N)B(O)O,-3.2%,-12.3%,-6.55%,9.35%,-8.35%,-7.7%
CCOc1c2c(nn(C)c1=O)Oc1ccccc1N2CCCN1CCOCC1,-27.6%,-0.25%,-18.1%,2.3%,3.95%,-4.6%
CCOC(=O)CC1CC(C)(C(=O)OCC)C(=O)CC1=O (stereo not drawn),-21.1%,-4.9%,-11%,8.35%,7.5%,0%

SMILES,growth inhibition [1],growth inhibition [2],growth inhibition [3],growth inhibition [4],growth inhibition [5],growth inhibition [6]
CCOC(=O)[n+]1c(C)ccc2ccccc21,-20%,-10.9%,-9.55%,-23.8%,11%,-13.8%
O=C(Cc1n[nH]c(=S)nc1CC(=O)c1ccccc1)c1ccccc1,-2.05%,0.85%,5.2%,-17.5%,-27.9%,7.4%
O=[N+]([O-])c1cccc(OCC2CO2)c1 (stereo not drawn),9%,-23.8%,-0.75%,-13.2%,-2.1%,34.5%
COC(=O)NC(c1ccccc1)C(C)I (stereo not drawn),7.3%,-0.6%,-2.85%,-9.65%,3.25%,12.3%
CNC(=S)N/N=C(C)\C=N/Nc1ccc(Br)cc1,46.4%,14.1%,34.7%,-18.9%,21.2%,25.9%
CCOC(=N)CC(=O)Nc1ccccc1,4.45%,1.1%,1.65%,-1.6%,3.6%,2.35%
O=NC1CCCCC1Cl (stereo not drawn),3%,-4.15%,4.6%,-4.45%,7.05%,2.55%
CCCOC(=O)c1cc(O)ccc1O,1.15%,-0.45%,14.9%,-17.6%,-2.55%,-1.7%
CCOC(=O)C1CC(O)c2ccc(Cl)cc2N1 (stereo not drawn),5.45%,10.2%,20.6%,16.1%,9.6%,6.15%
C=C(CBr)CCCOCc1ccccc1,10.8%,-7.25%,-7.15%,2.1%,-5.35%,-7.55%
c1ccc(N=C(C(=Nc2ccccc2)c2ccccc2)c2ccccc2)cc1,4.7%,13.6%,3.65%,-67.8%,4.65%,-9.05%
CCN(CC)CC(Oc1ccccc1)C(=O)c1ccccc1 (stereo not drawn),-10.2%,-15.7%,4.75%,-30.1%,-11.4%,-7.4%
C(=N\NC1=NCCCCN1)/c1ccc2ccccc2c1,14.1%,-1.75%,-32%,-34.6%,-2.35%,7.6%
Nc1nn2c(nc(N)c3c(N)[nH]nc32)c1N=Nc1ccc(Br)cc1,-1.35%,11.8%,-4.95%,10.2%,13.2%,0.1%
CCOC(CCCl)c1ccccc1 (stereo not drawn),2.45%,-12.4%,-39.5%,7.85%,11.1%,-10.3%
O=C1Cc2ccccc2C(=O)N1,23%,22.3%,27.3%,7.4%,4.8%,16.4%
